Reference: PubChem BioAssay (EPA / NIEHS)
Activity calls are given as the source filed them. The calls were made as follows: active = hit-call score of the fitted dose curve at least 0.9, where 1 is the maximum; inactive = score below 0.9.

What was measured:
[1] = read-out: Urokinase-type plasminogen activator receptor (uPAR), PLAUR (gene 5329); test: BSK_4H_uPAR: BioMAP Diversity Plus: 4H Assay for Urokinase-type plasminogen activator receptor (uPAR) Biomarker Activity (AID 2283030); details: primary human endothelial cells (HUVEC); actives raise or lower the signal
How it was run: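 uPAR level read by ELISA on HUVEC cultures (BioMAP 4H) 24 h post-dosing, analyzed for gain or loss relative to DMSO. Parallel SRB staining assessed overt cytotoxicity.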

[2] = read-out: Vascular endothelial growth factor receptor 2 (Homo sapiens) (UniProt P35968); test: BSK_4H_VEGFRII: BioMAP Diversity Plus: 4H Assay for Vascular endothelial growth factor receptor 2 (VEGFR2) Biomarker Activity (AID 2283031); details: primary human endothelial cells (HUVEC); actives raise or lower the signal
How it was run: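 Measured by ELISA after 24 h of compound treatment: VEGFR2 on primary human umbilical vein endothelial cells, fitted in both directions relative to DMSO. Parallel cultures received SRB staining (560 nm) for overt cytotoxicity.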

[3] = read-out: Human Leukocyte Antigen - DR isotype (HLADR), HLA-DRA (gene 3122); test: BSK_BE3C_HLADR: BioMAP Diversity Plus: BE3C Assay for Human Leukocyte Antigen - DR isotype (HLADR) Biomarker Activity (AID 2283032); details: primary human bronchial epithelial cells; actives raise or lower the signal
How it was run: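 Signal came from an ELISA for HLA-DR in human bronchial epithelial primary cells harvested 24 h after treatment; gain- and loss-of-signal fitting used DMSO controls as reference.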

[4] = read-out: Vascular cell adhesion molecule 1 (VCAM1), VCAM1 (gene 7412); test: BSK_4H_VCAM1: BioMAP Diversity Plus: 4H Assay for Vascular cell adhesion molecule 1 (VCAM1) Biomarker Activity (AID 2283033); details: primary human endothelial cells (HUVEC); actives raise or lower the signal
How it was run: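 Endpoint derived from bidirectional fitting against DMSO controls of VCAM-1 ELISA signal in umbilical vein endothelial cells sampled at 24 h following treatment.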

[5] = read-out: Interferon-gamma inducible Protein 10 (IP10), CXCL10 (gene 3627); test: BSK_BE3C_IP10: BioMAP Diversity Plus: BE3C Assay for Interferon-gamma inducible Protein 10 (IP10) Biomarker Activity (AID 2283034); details: primary human bronchial epithelial cells; actives raise or lower the signal
How it was run: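 Using primary human bronchial epithelial cultures, the assay captures IP-10 by ELISA one day (24 h) after exposure. Parallel SRB staining of total protein flags overt cytotoxicity. Fits run bidirectionally relative to DMSO.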

[6] = read-out: Monokine induced gamma interferon (MIG), CXCL9 (gene 4283); test: BSK_BE3C_MIG: BioMAP Diversity Plus: BE3C Assay for Monokine induced gamma interferon (MIG) Biomarker Activity (AID 2283035); details: primary human bronchial epithelial cells; actives raise or lower the signal
How it was run: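 MIG level was determined by ELISA after 24 h chemical treatment of primary human bronchial epithelial cells. Values were fitted bidirectionally with DMSO as the negative control and activity baseline.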

[7] = read-out: Transforming growth factor beta 1 (TGFb1), TGFB1 (gene 7040); test: BSK_BE3C_TGFb1: BioMAP Diversity Plus: BE3C Assay for Transforming growth factor beta 1 (TGFb1) Biomarker Activity (AID 2283036;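 also: TGF-b1 protein level measured by ELISA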); details: primary human bronchial epithelial cells; actives raise or lower the signal
How it was run: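 In this human primary bronchial epithelial system, an ELISA quantified TGF-b1 one day after dosing. Endpoint changes in either direction were fitted relative to DMSO.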

[8] = read-out: Plasminogen activator inhibitor-1 (PAI1), SERPINE1 (gene 5054); test: BSK_BE3C_PAI1: BioMAP Diversity Plus: BE3C Assay for Plasminogen activator inhibitor-1 (PAI1) Biomarker Activity (AID 2283037); details: primary human bronchial epithelial cells; actives raise or lower the signal
How it was run: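 PAI-1 biomarker levels in treated human bronchial epithelial cells are determined by ELISA at 24 h. Both increases and decreases relative to DMSO are fitted.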

[9] = read-out: urokinase plasminogen activator (uPA), PLAU (gene 5328); test: BSK_BE3C_uPA: BioMAP Diversity Plus: BE3C Assay for urokinase plasminogen activator (uPA) Biomarker Activity (AID 2283038); details: primary human bronchial epithelial cells; actives raise or lower the signal
How it was run: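 ELISA for uPA on human primary bronchial epithelial cultures 24 h post-treatment, gain or loss against DMSO. Parallel SRB staining (0.1% after 10% TCA fixation, 560 nm) assessed overt cytotoxicity.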

[10] = read-out: Interleukin-6 (IL6), IL6 (gene 3569); test: BSK_CASM3C_IL6: BioMAP Diversity Plus: CASM3C Assay for Interleukin-6 (IL6) Biomarker Activity for (AID 2283040); details: primary human coronary artery smooth muscle cells; actives raise or lower the signal
[11] = read-out: Tissue plasminogen activator (tPA), PLAT (gene 5327); test: BSK_BE3C_tPA: BioMAP Diversity Plus: BE3C Assay for Tissue plasminogen activator (tPA) Biomarker Activity (AID 2283041); details: primary human bronchial epithelial cells; actives raise or lower the signal
How it was run: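 Bidirectional curve fitting relative to DMSO defined activity, with tPA detected by ELISA in chemically treated human bronchial epithelial primary cells at 24 hours.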

[12] = read-out: Interleukin-8 (IL8), CXCL8 (gene 3576); test: BSK_CASM3C_IL8: BioMAP Diversity Plus: CASM3C Assay for Interleukin-8 (IL8) Biomarker Activity (AID 2283042); details: primary human coronary artery smooth muscle cells; actives raise or lower the signal;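 also: IL-8 protein level quantified by ELISA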
[13] = read-out: Human Leukocyte Antigen - DR isotype (HLADR), HLA-DRA (gene 3122); test: BSK_CASM3C_HLADR: BioMAP Diversity Plus: CASM3C Assay for Human Leukocyte Antigen - DR isotype (HLADR) Biomarker Activity (AID 2283043); details: primary human coronary artery smooth muscle cells; actives raise or lower the signal;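 also: cell-surface HLA-DR protein level quantified by ELISA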
[14] = read-out: Macrophage colony-stimulating factor (MCSF), CSF1 (gene 1435); test: BSK_CASM3C_MCSF: BioMAP Diversity Plus: CASM3C Assay for Macrophage colony-stimulating factor (MCSF) Biomarker Activity (AID 2283044); details: primary human coronary artery smooth muscle cells; actives raise or lower the signal;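 also: M-CSF protein amount quantified by ELISA after 24 h exposure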
[15] = read-out: Low-density lipoprotein receptor (LDLR), LDLR (gene 3949); test: BSK_CASM3C_LDLR: BioMAP Diversity Plus: CASM3C Assay for Low-density lipoprotein receptor (LDLR) Biomarker Activity (AID 2283045); details: primary human coronary artery smooth muscle cells; actives raise or lower the signal;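 also: LDLR protein level on the cell surface quantified by ELISA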
[16] = read-out: Monocyte Chemoattractant Protein-1 (MCP1), CCL2 (gene 6347); test: BSK_CASM3C_MCP1: BioMAP Diversity Plus: CASM3C Assay for Monocyte Chemoattractant Protein-1 (MCP1) Biomarker Activity (AID 2283046); details: primary human coronary artery smooth muscle cells; actives raise or lower the signal;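 also: MCP-1 level quantified by ELISA 24 h after dosing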
[17] = BSK_CASM3C_Proliferation: Cell Proliferation Assessment in the BioMAP Diversity Plus: CASM3C Assay (AID 2283047); details: primary human coronary artery smooth muscle cells;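 also: sulforhodamine B total protein stain as relative cell number at 560 nm; sub-confluent cells exposed 48 h before staining; fitted both ways against DMSO so gain or loss of cell number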
[18] = read-out: Monokine induced gamma interferon (MIG), CXCL9 (gene 4283); test: BSK_CASM3C_MIG: BioMAP Diversity Plus: CASM3C Assay for Monokine induced gamma interferon (MIG) Biomarker Activity (AID 2283048); details: primary human coronary artery smooth muscle cells; actives raise or lower the signal;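 also: MIG protein level measured by ELISA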
[19] = read-out: serum amyloid A (SAA), SAA1 (gene 6288); test: BSK_CASM3C_SAA: BioMAP Diversity Plus: CASM3C Assay for serum amyloid A (SAA) Biomarker Activity (AID 2283049); details: primary human coronary artery smooth muscle cells; actives raise or lower the signal;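 also: SAA protein level quantified by ELISA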
[20] = read-out: Urokinase-type plasminogen activator receptor (uPAR), PLAUR (gene 5329); test: BSK_BE3C_uPAR: BioMAP Diversity Plus: BE3C Assay for Urokinase-type plasminogen activator receptor (uPAR) Biomarker Activity (AID 2283039); details: primary human bronchial epithelial cells; actives raise or lower the signal
How it was run: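 A uPAR ELISA serves as the readout, taken 24 h after treating primary human bronchial epithelial cells. Responses in either direction are fitted against DMSO, which defines baseline activity.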

Measured: AC50

CSC1=N[C@@](C)(c2ccccc2)C(=O)N1Nc1ccccc1
inactive: [1] | [2] | [3] | [5] | [6] | [7] | [8] | [9] | [10] | [11] | [12] | [13] | [14] | [15] | [16] | [18] | [19]
active: [4] 9.4 µM | [17] 11.5 µM

CC(C)=CC1C(C(=O)OCN2C(=O)C3=C(CCCC3)C2=O)C1(C)C (configuration not stated)
active: [1] 8.64 µM | [3] 20 µM | [17] 20 µM
inactive: [2] | [4] | [5] | [6] | [7] | [8] | [9] | [10] | [11] | [12] | [13] | [14] | [15] | [16] | [18] | [19]

CN(C)C(=O)Nc1cccc(C(F)(F)F)c1
inactive: [1] | [2] | [3] | [4] | [5] | [6] | [7] | [8] | [9] | [10] | [11] | [12] | [13] | [14] | [15] | [16] | [17] | [18] | [19]

CCCOCC(=Nc1ccc(Cl)cc1C(F)(F)F)n1ccnc1
inactive: [10] | [12] | [13] | [14] | [15] | [19]
active: [1] 36.7 µM | [3] 25.7 µM | [4] 30.7 µM | [5] 32.3 µM | [6] 35.3 µM | [8] 30.9 µM | [9] 34.5 µM | [20] 32.8 µM | [11] 32.8 µM | [16] 26 µM | [17] 32.7 µM | [18] 20 µM

COc1ccc(C(=CC(=O)N2CCOCC2)c2ccc(Cl)cc2)cc1OC
inactive: [1] | [2] | [3] | [4] | [5] | [6] | [7] | [8] | [9] | [10] | [11] | [12] | [13] | [15] | [17] | [18] | [19]
active: [14] 2.5 µM | [16] 6.65 µM

CCOP(=S)(OCC)Oc1ccc2c(C)c(Cl)c(=O)oc2c1
inactive: [1] | [2] | [3] | [4] | [5] | [6] | [7] | [9] | [20] | [10] | [11] | [12] | [13] | [14] | [15] | [16] | [18] | [19]
active: [17] 20 µM

COc1cccc(C(=O)NN(C(=O)c2cc(C)cc(C)c2)C(C)(C)C)c1C
inactive: [1] | [2] | [3] | [4] | [5] | [6] | [7] | [8] | [9] | [10] | [11] | [12] | [13] | [14] | [15] | [16] | [17] | [18] | [19]
